34 molecules from PubChem BioAssay (NCATS) can be followed below.

Each structure is given as a SMILES string. Records with an inconclusive call do not appear. A call without a number means that no potency is given here. The source made the active and inactive calls. Calls come from the whole dose curve; as a rule, active = well fitted curve in the direction sought with a large enough effect; inconclusive = small, poorly fitted or top-dose-only effect, or another doubt; inactive = no such curve, though single readings can be large; an effect the other way counts as inactive or inconclusive.
Potency is the fitted concentration of half-maximal effect.

Test system in one assay: not listed separately
The experiment in a line: qHTS of pediatric cancer cell lines to identify multiple opportunities for drug repurposing: Confirmatory screen for SK-N-SH cells (AID 1347129).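 Note: cells exposed to compound for 48 h before viability read; nearly all actives have a fitted effect of over 60% in size.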 The settings on record: SK-N-SH neuroblastoma cell viability; series mostly up to 46.1 µM. Summed up:
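Cells (500-1,000/well) in growth media were settled 5 h at 37 degrees C, then given compounds for 48 h. Viability was read as CellTiter-Glo luminescence. Primary runs used MIPE at 11 points (0.78 nM-46 µM) and NPC at 8 points (0.59 nM-46 µM); follow-ups used 11 points.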
In general terms: qHTS replaces the single test concentration by a dilution series.
Turning to `C[C@@]12OC(=O)[C@]1([C@@H](O)[C@@H]1C=CCCC1)NC(=O)[C@H]2CCCl`, the Potency was 2350 nM (active).

As to `O=C(O)CCCOc1ccc(Cl)cc1Cl`, the Potency entry is “inactive”.

`CCCN1CCO[C@@H]2c3cc(O)ccc3OC[C@@H]21`: the Potency result is “inactive”.

As for `C[C@@H]1CC[C@@]2(OC1)O[C@H]1C[C@H]3[C@@H]4CC=C5C[C@@H](O[C@@H]6O[C@H](CO)[C@@H](O[C@@H]7O[C@@H](C)[C@H](O)[C@@H](O)[C@@H]7O)[C@H](O)[C@@H]6O[C@@H]6O[C@@H](C)[C@H](O)[C@@H](O)[C@@H]6O)CC[C@]5(C)[C@@H]4CC[C@]3(C)[C@@H]1[C@H]2C`, the Potency is 16600 nM (active).

As to `CC(C)[C@]12O[C@@H]1[C@@H]1O[C@]13[C@]1(O[C@H]1C[C@@H]1C4=C(CC[C@@]13C)C(=O)OC4)[C@H]2O`, the Potency is 148 nM (active).

As for `CC=C(C)C(=O)O[C@H]1C(C)=C2[C@@H]3OC(=O)[C@@](C)(O)[C@@]3(O)[C@@H](OC(=O)CCC)C[C@](C)(OC(C)=O)[C@@H]2[C@@H]1OC(=O)CCCCCCC`, the Potency result is “inactive”.

For the molecule `CCC(=O)OC1CCC2C3CCC4=CC(=O)CC[C@@]4(C)C3CC[C@]12C` (stereo partly drawn), the Potency entry was “inactive”.

Regarding `Cc1[nH]nc2ccc(-c3cncc(OC[C@@H](N)Cc4c[nH]c5ccccc45)c3)cc12`, the Potency is 2960 nM (active).

For `C[C@H]1CCCC=CC2C[C@H](O)C[C@@H]2[C@H](O)C=CC(=O)O1` (stereo partly drawn), the Potency was 132 nM (active).

In the case of `O=C1C(I)=CC(=C(c2cc(I)c(O)c(I)c2)c2ccccc2C(=O)O)C=C1I`, the Potency result is “inactive”.

Turning to `CS(=O)(=O)c1ccc(C(=O)C2C(=O)CCCC2=O)c([N+](=O)[O-])c1`, the Potency result is “inactive”.

For the molecule `O=c1[nH]c2ccc(Cl)cc2c(N[C@@H]2CN3CCC2CC3)c1-c1nc2ccccc2[nH]1`, the Potency was 5260 nM (active).

On to `C[C@]12Cc3cn[nH]c3C[C@@H]1CC[C@@H]1[C@H]2CC[C@@]2(C)[C@H]1CC[C@]2(C)O`, for which the Potency entry was “inactive”.

With `CC(C)(C)C(O)C(Oc1ccc(Cl)cc1)n1cncn1` (stereo not drawn), the Potency entry was “inactive”.

`COc1cc([C@@H]2c3cc4c(cc3[C@@H](O)C3COC(=O)C32)OCO4)cc(OC)c1O` (stereo partly drawn): the Potency entry was “inactive”.

`CC(=O)[O][Hg][c]1ccccc1`: the Potency is 2640 nM (active).

As for `O=[N+]([O-])c1c(Cl)c(Cl)cc(Cl)c1Cl`, the Potency entry was “inactive”.

On to `O=C(O)COc1nc(Cl)c(Cl)cc1Cl`, for which the Potency entry was “inactive”.

Regarding `CC(C)(O)C=CC(=O)[C@](C)(O)[C@H]1[C@H](O)C[C@]2(C)[C@@H]3CC=C4[C@@H](C=C(O)C(=O)C4(C)C)[C@]3(C)C(=O)C[C@@]12C`, the Potency is 264 nM (active).

As to `CC(C)N[C@@H]1CCn2c(=O)[nH]c3cccc(c32)[C@@H]1O`, the Potency result was “inactive”.

In the case of `CC[C@@]1(O)C(=O)OCc2c1cc1n(c2=O)Cc2cc3ccccc3nc2-1`, the Potency is 2090 nM (active).

Take `Cc1ccccc1-n1c(Cn2cnc3c(N)ncnc32)nc2cccc(C)c2c1=O`: the Potency result was “inactive”.

Consider `CO[C@H]1CCC(O[C@H]2C[C@H]([C@]3(C)CC[C@]4(C[C@H](O)[C@@H](C)[C@@H]([C@@H](C)C=C(C)C(=O)[C@H](C)C[C@H](C)C(=O)O)O4)O3)O[C@]3(O[C@@H]([C@H]4O[C@@](O)(CO)[C@H](C)C[C@H]4C)C[C@H]3C)[C@H]2C)O[C@H]1C` (stereo partly drawn), for which the Potency is 5260 nM (active).

Regarding `CC1=C(O)C(=O)C=C2C1=CC=C1[C@@]2(C)CC[C@@]2(C)[C@@H]3C[C@](C)(C(=O)O)CC[C@]3(C)CC[C@]12C`, the Potency was 2960 nM (active).

The target of the next assay is Furin (Homo sapiens) (UniProt P09958). Nature of the assay: Furin counterscreen qHTS for Zika virus inhibitors (AID 1347149). Note: nearly all actives have a fitted effect of over 70% in size. The settings on record: furin enzymatic counterscreen, fluorogenic substrate; series mostly up to 57.5 µM. An outline of the steps: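 Fluorogenic cleavage of BOC-RVRR-AMC (2 microM final, Km ~15 µM) was monitored (ex 340, em 450 nm) at 37C after 15 min RT preincubation of 5 nM furin with compounds in HEPES pH 7.0 buffer with CaCl2 and Triton X-100. Percent inhibition was fitted to a 4-parameter Hill curve.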
Furin (Homo sapiens), sequence (P09958 whole entry, looked up): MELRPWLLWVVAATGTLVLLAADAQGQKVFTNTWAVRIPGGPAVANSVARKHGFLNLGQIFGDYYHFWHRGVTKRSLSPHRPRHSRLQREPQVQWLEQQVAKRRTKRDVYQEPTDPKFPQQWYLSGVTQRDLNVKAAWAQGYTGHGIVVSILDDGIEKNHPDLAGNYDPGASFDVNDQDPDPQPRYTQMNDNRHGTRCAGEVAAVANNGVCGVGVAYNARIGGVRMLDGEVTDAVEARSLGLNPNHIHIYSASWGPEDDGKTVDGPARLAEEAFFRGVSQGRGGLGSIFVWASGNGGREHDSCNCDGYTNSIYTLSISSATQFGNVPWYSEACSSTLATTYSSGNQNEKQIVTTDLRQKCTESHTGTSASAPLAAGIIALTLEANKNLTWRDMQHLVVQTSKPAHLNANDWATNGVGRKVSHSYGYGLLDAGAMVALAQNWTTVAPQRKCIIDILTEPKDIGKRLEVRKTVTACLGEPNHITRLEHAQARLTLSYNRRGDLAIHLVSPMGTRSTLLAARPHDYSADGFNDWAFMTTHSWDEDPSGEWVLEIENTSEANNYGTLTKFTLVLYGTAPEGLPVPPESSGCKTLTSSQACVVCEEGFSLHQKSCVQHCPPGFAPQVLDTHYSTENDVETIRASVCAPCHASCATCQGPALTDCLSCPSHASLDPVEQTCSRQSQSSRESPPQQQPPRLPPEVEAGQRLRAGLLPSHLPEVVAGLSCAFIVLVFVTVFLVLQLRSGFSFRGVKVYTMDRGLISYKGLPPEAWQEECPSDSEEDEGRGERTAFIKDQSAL
(A counterscreen serves to expose hits that act by an unwanted route or on another target.)
With `O=C1C(I)=CC(=C(c2cc(I)c(O)c(I)c2)c2ccccc2C(=O)O)C=C1I`, the Potency is 18700 nM (active).

`O=[N+]([O-])c1c(Cl)c(Cl)cc(Cl)c1Cl`: the Potency result is “inactive”.

For `CC1=C(O)C(=O)C=C2C1=CC=C1[C@@]2(C)CC[C@@]2(C)[C@@H]3C[C@](C)(C(=O)O)CC[C@]3(C)CC[C@]12C`, the Potency entry was “inactive”.

For another assay, the system named is Zika virus NS2B-NS3 protease. The experiment in a line: Primary screen GU AMC qHTS for Zika virus inhibitors (AID 1347154). Note: nearly all actives have a fitted effect of over 70% in size. The settings on record: Zika NS2B-NS3 unlinked protease, AMC fluorogenic substrate; series mostly up to 54.1 µM. Summed up: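 Unlinked Zika NS2B hydrophilic domain/NS3 protease domain noncovalent complex (25 nM final) in 10 mM Tris-HCl pH 8.0, 0.01% Tween 20, with AMC peptide substrate. Fluorescence (ex 340, em 450 nm) change over 15 min, room temperature; percent inhibition fitted to 4-parameter Hill equation.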
For `C[C@@]12OC(=O)[C@]1([C@@H](O)[C@@H]1C=CCCC1)NC(=O)[C@H]2CCCl`, the Potency entry was “inactive”.

Regarding `O=C(O)CCCOc1ccc(Cl)cc1Cl`, the Potency result was “inactive”.

As for `C[C@@H]1O[C@@H](O[C@@H]2C=C3CC[C@@H]4[C@@H](CC[C@]5(C)[C@H](c6ccc(=O)oc6)CC[C@@]45O)[C@@]3(C)CC2)[C@H](O)[C@H](O)[C@H]1O`, the Potency entry was “inactive”.

As for `CCCN1CCO[C@@H]2c3cc(O)ccc3OC[C@@H]21`, the Potency result is “inactive”.

`C[C@@H]1CC[C@@]2(OC1)O[C@H]1C[C@H]3[C@@H]4CC=C5C[C@@H](O[C@@H]6O[C@H](CO)[C@@H](O[C@@H]7O[C@@H](C)[C@H](O)[C@@H](O)[C@@H]7O)[C@H](O)[C@@H]6O[C@@H]6O[C@@H](C)[C@H](O)[C@@H](O)[C@@H]6O)CC[C@]5(C)[C@@H]4CC[C@]3(C)[C@@H]1[C@H]2C`: the Potency result was “inactive”.

On to `CC=C(C)C(=O)N[C@@H](c1ccccc1)[C@@H](O)C(=O)O[C@H]1C[C@@]2(O)[C@@H](OC(=O)c3ccccc3)[C@@H]3[C@]4(OC(C)=O)CO[C@@H]4C[C@H](O)[C@@]3(C)C(=O)[C@H](OC(C)=O)C(=C1C)C2(C)C`, for which the Potency entry was “inactive”.

Regarding `CC(C)[C@]12O[C@@H]1[C@@H]1O[C@]13[C@]1(O[C@H]1C[C@@H]1C4=C(CC[C@@]13C)C(=O)OC4)[C@H]2O`, the Potency result is “inactive”.

Turning to `CCC(=O)OC1CCC2C3CCC4=CC(=O)CC[C@@]4(C)C3CC[C@]12C` (stereo partly drawn), the Potency entry is “inactive”.

With `Cc1[nH]nc2ccc(-c3cncc(OC[C@@H](N)Cc4c[nH]c5ccccc45)c3)cc12`, the Potency result was “inactive”.

Regarding `C[C@H]1CCCC=CC2C[C@H](O)C[C@@H]2[C@H](O)C=CC(=O)O1` (stereo partly drawn), the Potency entry is “inactive”.

Turning to `CC(=Cc1csc(C)n1)[C@@H]1C[C@H]2O[C@@H]2CCC[C@H](C)[C@@H](O)[C@@H](C)C(=O)C(C)(C)[C@@H](O)CC(=O)O1`, the Potency result is “inactive”.

With `O=C1C(I)=CC(=C(c2cc(I)c(O)c(I)c2)c2ccccc2C(=O)O)C=C1I`, the Potency was 12800 nM (active).

For `CC[C@@H]1[C@@H](C)O[C@@](O)([C@@H](C)[C@H](O)[C@H](C)[C@H]2OC(=O)C=CC=C[C@@H](C)[C@@H]([C@@H](C)[C@@H](O)[C@H](C)[C@@]3(O)C[C@H](O[C@H]4C[C@H](O)[C@H](O)[C@H](C)O4)[C@H](CC)[C@@H](C)O3)OC(=O)C=CC=C[C@@H]2C)C[C@H]1O[C@H]1C[C@H](O)[C@H](O)[C@H](C)O1`, the Potency result is “inactive”.

Regarding `O=C(Nc1ccncc1)C(=O)c1cn(Cc2ccc(Cl)cc2)c2ccccc12`, the Potency result was “inactive”.

On to `O=C(N[C@H]1CN2CCC1CC2)c1ccc(Cl)cc1`, for which the Potency result was “inactive”.

As for `CC[C@H]1C=CC=CC[C@@H](C)[C@H](O)[C@@](C)(O)C(=O)[C@@H](C)[C@H](O)[C@@H](C)C(=O)[C@@H](C)[C@H](O)[C@@H](C)C=CC(=O)O[C@@H]2[C@@H](C)[C@H](CC1)O[C@]1(CC[C@H](C)[C@H](C[C@@H](C)O)O1)[C@H]2C`, the Potency entry is “inactive”.

For the molecule `COc1cc2cc(c1Cl)N(C)C(=O)C[C@H](OC(=O)C(C)C)[C@]1(C)O[C@H]1[C@H](C)[C@@H]1C[C@@](O)(NC(=O)O1)[C@H](OC)C=CC=C(C)C2`, the Potency result is “inactive”.

As to `O=c1[nH]c2ccc(Cl)cc2c(N[C@@H]2CN3CCC2CC3)c1-c1nc2ccccc2[nH]1`, the Potency result was “inactive”.

Regarding `C[C@]12Cc3cn[nH]c3C[C@@H]1CC[C@@H]1[C@H]2CC[C@@]2(C)[C@H]1CC[C@]2(C)O`, the Potency result is “inactive”.

Turning to `CC(C)(C)C(O)C(Oc1ccc(Cl)cc1)n1cncn1` (stereo not drawn), the Potency entry is “inactive”.

With `COc1cc([C@@H]2c3cc4c(cc3[C@@H](O)C3COC(=O)C32)OCO4)cc(OC)c1O` (stereo partly drawn), the Potency result is “inactive”.

Consider `CC(=O)[O][Hg][c]1ccccc1`, for which the Potency result was “inactive”.

On to `O=[N+]([O-])c1c(Cl)c(Cl)cc(Cl)c1Cl`, for which the Potency result was “inactive”.

In the case of `O=C(O)COc1nc(Cl)c(Cl)cc1Cl`, the Potency result was “inactive”.

Regarding `CC(C)(O)C=CC(=O)[C@](C)(O)[C@H]1[C@H](O)C[C@]2(C)[C@@H]3CC=C4[C@@H](C=C(O)C(=O)C4(C)C)[C@]3(C)C(=O)C[C@@]12C`, the Potency entry was “inactive”.

Regarding `CC(C)N[C@@H]1CCn2c(=O)[nH]c3cccc(c32)[C@@H]1O`, the Potency entry was “inactive”.

`Cc1c(N)nc([C@H](CC(N)=O)NC[C@@H](N)C(N)=O)nc1C(=O)N[C@H](C(=O)N[C@@H](C)[C@H](O)[C@@H](C)C(=O)N[C@@H](C(=O)NCCc1nc(-c2nc(C(=O)NCCC[S+](C)C)cs2)cs1)[C@@H](C)O)C(O[C@H]1O[C@H](CO)[C@H](O)[C@@H](O)[C@@H]1O[C@H]1O[C@H](CO)[C@@H](O)[C@H](OC(N)=O)[C@H]1O)c1cnc[nH]1` (stereo partly drawn): the Potency entry was “inactive”.

With `CC[C@@]1(O)C(=O)OCc2c1cc1n(c2=O)Cc2cc3ccccc3nc2-1`, the Potency is 2120 nM (active).

Turning to `Cc1ccccc1-n1c(Cn2cnc3c(N)ncnc32)nc2cccc(C)c2c1=O`, the Potency entry is “inactive”.

With `CC(=Cc1csc(C)n1)[C@@H]1C[C@H]2O[C@]2(C)CCC[C@H](C)[C@@H](O)[C@@H](C)C(=O)C(C)(C)[C@@H](O)CC(=O)O1`, the Potency entry is “inactive”.

In the case of `CO[C@H]1CCC(O[C@H]2C[C@H]([C@]3(C)CC[C@]4(C[C@H](O)[C@@H](C)[C@@H]([C@@H](C)C=C(C)C(=O)[C@H](C)C[C@H](C)C(=O)O)O4)O3)O[C@]3(O[C@@H]([C@H]4O[C@@](O)(CO)[C@H](C)C[C@H]4C)C[C@H]3C)[C@H]2C)O[C@H]1C` (stereo partly drawn), the Potency result is “inactive”.
